Screening results deposited in PubChem BioAssay by National Center for Advancing Translational Sciences (NCATS).
Sampled rows, rich in hits. Any-hit rate of the full collection: about 8%.
MARV entry inh: blocks Marburg virus binding to or entry into cells. Potency, µM (highest dose often 37.8 µM), for the others: at the top dose activity change, negative = inhibition, actives largely listed as inhibitors. 300,000 compounds, 1.8% hits. Marburg virus pseudotyped entry inhibition, cell reporter; calls by dose curve; tested in HEK293 cells; also: potency is read from the fitted curve at half-maximal effect; % is scaled to controls: 0 for no effect and ±100 for the full control effect
SARS PLP yeast: SARS-CoV PLP inhibition in yeast. S. cerevisiae expressing SARS-CoV PLpro, growth rescue. Potency, µM (series often up to 32.9 µM), without a hit: top-dose activity, positive = growth rescue, hits mostly activators. 330,000 compounds, 0.19% hits. AID 485353; calls by dose curve; also: potency is read from the fitted curve at half-maximal effect; 0% is about no effect; nearly all actives have a fitted effect of over 55% in size
FMDV antiviral: antivirals against foot and mouth disease virus. FMDV antiviral cell-based qHTS. Potency, µM (doses to about 57.9 µM), inactives show at the highest dose activity change, negative = inhibition, most hits filed as inhibitors. 410,000 compounds, 1.2% hits. AID 1159524; calls by dose curve; tested in HEK293T cells; also: read-out not given here; potency is read from the fitted curve at half-maximal effect; % is scaled to controls: 0 for no effect and ±100 for the full control effect; nearly all actives have a fitted effect of over 45% in size
HCMV antiviral: inhibitors of human cytomegalovirus | HFF cells, HCMV-luciferase reporter, 72 h; stronger effect = lower value | activity change, negative = inhibition, % at 57.5 µM | 410,000 compounds, 4.5% hits; in the data active = activity change below about -60%; inconclusive = no clear call, values can overlap the other calls; inactive = above about -39%; also: % is scaled to controls: 0 for no effect and ±100 for the full control effect
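After 16 h attachment at 37C, HFF cells received test compound and HCMV-luciferase (1 PFU/cell); reporter luminescence read 72 h later, data normalized against buffer-only and known inhibitor Salinomycin.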
HCV inh: HCV inhibition | Huh7.5.1 HCVcc-Cre infection, luciferase reporter, 44 h | Potency, µM (series often up to 41.8 µM), for the others: top-dose activity change, negative = inhibition, actives largely listed as inhibitors | 340,000 compounds, 3.4% hits | AID 651820; active = well fitted inhibition curve with a large enough effect; inconclusive = small, poorly fitted or top-dose-only effect, or another doubt; inactive = no such curve, though single readings can be large or run the other way; also: potency is read from the fitted curve at half-maximal effect; % is scaled to controls: 0 for no effect and ±100 for the full control effect
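Reporter virus HCVcc-Cre (~0.5 moi) infects cells exposed to compound; seeding density 1,000 cells/well with 4 h settling beforehand. Luminescence, 15 sec read, taken 44 h post-infection following a 15 min RT substrate incubation.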
Lassa entry inh: blocks Lassa virus binding to or entry into cells; 300,000 compounds, 1.2% hits; Potency, µM (highest dose often 37.9 µM), for inactives: at the top dose activity change, negative = inhibition, hits mostly inhibitors; Lassa virus pseudotype entry inhibition, cell reporter; calls by dose curve; tested in HEK293 cells; also: potency is read from the fitted curve at half-maximal effect; % is scaled to controls: 0 for no effect and ±100 for the full control effect; nearly all actives have a fitted effect of over 50% in size
* hit, by the source's call; ! = a repeat was not active; [ ] = remark or other dose.

CC(C)n1c(=S)[nH]c2ccccc2c1=O was read as MARV entry inh -6.7%, SARS PLP yeast 3.8%, FMDV antiviral 8.8%, HCMV antiviral inconclusive, HCV inh -16.1% and Lassa entry inh -8.5%.
Screening COc1ccc(N2CCN(c3ncnc4c3cnn4C)CC2)cc1 returned FMDV antiviral inconclusive, HCMV antiviral -61.0* and Lassa entry inh -10.9%[46.1 µM].
O=C(O)c1ccc(N/N=C/c2cccc(F)c2)cc1 was read as MARV entry inh 10.3µM*, SARS PLP yeast -8.0%, FMDV antiviral -37.6%, HCMV antiviral 75.9, HCV inh 43.7% and Lassa entry inh inconclusive.
For COC(=O)[C@H]1[C@H](CO)[C@H]2Cn3c(cccc3=O)[C@@H]1N2CC1CCCCC1 the results were HCMV antiviral -13.3.
`CC(C)C[C@@H](CN1CCCC1CN1C(=S)NC[C@@H]1Cc1ccc(O)cc1)N1C[C@H](Cc2ccc(O)cc2)N(CC2CCCCCC2)C1=S` (some centres undefined) gave FMDV antiviral inconclusive, HCMV antiviral -90.5* and HCV inh inconclusive.
Cc1ccccc1C(=O)N1CCc2cc(-c3nc(NC(=O)Cc4ccc5c(c4)OCO5)sc3C)ccc21 was read as MARV entry inh 3.4%, SARS PLP yeast -16.8%, FMDV antiviral inconclusive, HCV inh 3.16µM* and Lassa entry inh inconclusive.
Screening CCOc1cc(-c2nc(-c3ccc(-c4ccccc4)nc3OCC)no2)cc(OCC)c1OCC returned MARV entry inh -3.0%[46.1 µM], FMDV antiviral -6.3%, HCMV antiviral 7.2 and Lassa entry inh -3.4%[46.1 µM].
`CCc1nc2ccc(C(=O)NCCOc3ccc(OC)cc3)cn2c1N(CCN(C)C)CC1CC1` gave FMDV antiviral -17.5% and HCMV antiviral -63.7*.
CCc1nnc(NC(=O)CSC(=S)N2CCOCC2)s1 was read as SARS PLP yeast -1.4%, FMDV antiviral -2.5%, HCMV antiviral -97.9* and HCV inh 17.7%.
`CC(C)Cn1c(N)c(C(=O)COC(=O)c2cc(C(F)(F)F)nc3ccccc23)c(=O)n(C)c1=O` gave MARV entry inh 28.9%, SARS PLP yeast -15.2%, FMDV antiviral 28.2µM*, HCMV antiviral -3.2, HCV inh inconclusive and Lassa entry inh -14.5%.
`CCC(NC(=O)c1[nH]c(C)c(C(C)=O)c1C)c1ccc(Br)cc1` (centres undefined) gave MARV entry inh 8.91µM*, SARS PLP yeast -34.1%, FMDV antiviral -29.2%, HCMV antiviral 3.0, HCV inh inconclusive and Lassa entry inh inconclusive.
`O=C(c1cc(-c2ccccc2Cl)nc2ccccc12)N1CCN(c2ccccn2)CC1` gave SARS PLP yeast 3.5%, FMDV antiviral inconclusive and HCV inh -2.5%.
Screening O=[N+]([O-])c1ccc(/C([O-])=C(/C(=S)NCc2ccco2)[n+]2ccccc2)cc1 returned MARV entry inh 17.5%[46.1 µM], SARS PLP yeast -1.1%, FMDV antiviral 17.6%, HCMV antiviral -61.0*, HCV inh -9.0% and Lassa entry inh -11.4%[46.1 µM].
`CC(C)[C@@]1(NC(=O)[C@@H]2C[C@@H]3c4cccc5[nH]cc(c45)C[C@H]3N(C)C2)O[C@@]2(O)C3CCCN3C(=O)[C@H](Cc3ccccc3)N2C1=O` (some centres undefined) gave MARV entry inh 5.62µM* and Lassa entry inh -39.6%.
Screening O=C(CCS(=O)(=O)c1nc(-c2cccs2)cc(C(F)(F)F)n1)Nc1cccc(O)c1 returned MARV entry inh inconclusive, FMDV antiviral 22.4µM*, HCMV antiviral -99.4* and Lassa entry inh -24.0%[46.1 µM].
For Cc1cnc(-n2ncc(C(=O)N(C)CC3COCCO3)c2C2CC2)nc1-c1cccs1 (centres undefined) the results were FMDV antiviral 48.8%.
COc1cc(C(=O)Nc2ccc3c(c2)CCN3C(C)=O)cc(OC)c1OC was read as MARV entry inh inconclusive, SARS PLP yeast 0.9%, FMDV antiviral 9.9%, HCMV antiviral -74.3*, HCV inh -29.0% and Lassa entry inh inconclusive.
Screening CCC(CC)C(Nc1ccccc1C(C)=O)C(=O)NC1CCCCC1 (centres undefined) returned HCMV antiviral -34.4.
For CC(=O)Nc1nc2ccc(S(=O)(=O)N3CCCC3)cc2s1 the results were SARS PLP yeast 1.0%, FMDV antiviral 12.6%, HCMV antiviral -63.3* and HCV inh 0.6%.
For CC(C)Cn1cc(NC(=O)Nc2cccc(C(F)(F)F)c2)c2ccccc2c1=O the results were FMDV antiviral -4.3%, HCMV antiviral 0.5 and Lassa entry inh -26.7%[46.1 µM].
For COC(=O)[C@@H]1[C@@H](CO)[C@@H]2Cn3c(ccc(Br)c3=O)[C@@H]2N1Cc1cccc(F)c1 the results were HCMV antiviral -3.2.
Screening O=C(CCSc1nnc(-c2ccco2)o1)N1CCOCC1 returned MARV entry inh inconclusive, SARS PLP yeast -1.2%, FMDV antiviral 7.0%, HCMV antiviral -17.2, HCV inh 5.0% and Lassa entry inh 17.9%.
CN1C2CCC1CC(N(CCc1ccccc1)C(=O)c1ccc(Cl)cc1)C2 (centres undefined) was read as SARS PLP yeast -0.6%, FMDV antiviral -14.6%, HCMV antiviral -0.1 and HCV inh -21.2%.
Screening COc1ccc(-c2cccc(NC(=O)c3ccco3)c2)nn1 returned MARV entry inh 10.2%, SARS PLP yeast -6.7%, FMDV antiviral -5.9%, HCMV antiviral -34.0, HCV inh -1.7%[8.37 µM] and Lassa entry inh inconclusive.
Screening NC(=O)CCCn1c(C(=O)c2cc(Cl)c(N)c(Cl)c2)c2ccc([N+](=O)[O-])cc2[n+]1[O-] returned SARS PLP yeast 0.9%, FMDV antiviral inconclusive, HCMV antiviral -12.9 and HCV inh 11.2µM*.
Screening COc1ccc(CCNC(=O)c2ccc3nc[nH]c3c2)cc1 returned MARV entry inh inconclusive, SARS PLP yeast -4.9%, FMDV antiviral -3.9%, HCMV antiviral 1.6, HCV inh -1.8% and Lassa entry inh 18.6%[46.1 µM].
Screening COC(=O)C1=C(C(=O)OC)[C@@H]2N(Cc3ccccc3)c3ccccc3[C@@]23C[C@@H](C(=O)OC)N(C(=O)NCc2ccccc2)C3=C1 returned MARV entry inh 15.9%[14.2 µM].
Screening COc1ccc(NC(=O)N(C)C[C@H]2Oc3ccc(NS(=O)(=O)c4ccccc4)cc3C(=O)N([C@H](C)CO)C[C@@H]2C)cc1 returned FMDV antiviral -6.9%, HCMV antiviral inconclusive and HCV inh 18.9%.
For CC(=O)c1ccc(-c2ccc3c4c(ccc3c2)OC(CNC(=O)C(C)N2CCOCC2)C4)s1 (centres undefined) the results were FMDV antiviral 2.3%.
For Cc1cccc2nc(-c3ccccn3)c(Nc3ccccc3)n12 the results were MARV entry inh inconclusive, FMDV antiviral inconclusive, HCMV antiviral -82.4* and Lassa entry inh 11.2µM*.
